Among the data in PubChem BioAssay (NCI) are growth values, retold here.

The panel holds about 83,000 compounds, 20% with a hit somewhere; the sample as a whole holds those more often.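 Negative percent growth values reflect cell death: -40 means 40% of the cells present at the start died, and -100 means all died.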 Values without a mark were called inactive. Active and inactive are the calls of the source. How the source made its calls: active means growth percent below 10; inactive means the rest.

Among the test systems are DU-145 prostate; K-562 leukemia; MALME-3M melanoma; MDA-MB-231 breast; RXF 393 renal; SF-268 CNS; SF-539 CNS; M14 melanoma; SF-295 CNS; UACC-257 melanoma.
What all share (assay): NCI-60 one-dose screen, 48 h (100 = growth as untreated, 0 = no growth, -100 = all killed)
Common to all, as to conditions: 10 µM unless noted

`NC1=CSC2=N/C(=C\c3ccc(Cl)cc3)C(=O)N12`: the growth is 77.9% in the assay with DU-145 prostate; 40.1% with K-562 leukemia; 64.9% in the assay on MALME-3M melanoma; 83.2% in the assay on MDA-MB-231 breast; 65.7% with RXF 393 renal; 90.4% in the assay with SF-268 CNS. Further, the growth with SF-539 CNS is 90.4%; in the assay on M14 melanoma, 76.8%.
Take `O=C1Nc2ccccc2/C1=C/C(=N/c1nnc(-c2ccc(Cl)cc2)s1)c1ccccc1`: the growth with DU-145 prostate is 30.5%; in the assay with K-562 leukemia, 8.67% (active); in the assay on MALME-3M melanoma it was -26.5% (active); with MDA-MB-231 breast, 35.5%; with RXF 393 renal it was -63.3% (active); in the assay on SF-268 CNS it was 55.9%. Besides, the figures for the growth in the assay on SF-539 CNS and in the assay with M14 melanoma were 27.9% and 52.2%, respectively.
In the case of `NC(N)=Nc1ccc(S(=O)(=O)O)cc1`, the growth in the assay with DU-145 prostate was 131%; in the assay with K-562 leukemia, 92.2%; in the assay on MALME-3M melanoma, 103%; in the assay on MDA-MB-231 breast, 93.6%; in the assay with RXF 393 renal it was 136%; with SF-268 CNS, 110%. In addition, the growth in the assay on SF-295 CNS was 117%; in the assay with UACC-257 melanoma, 99.1%; in the assay on M14 melanoma, 110%.
Consider `CCCCNc1ccc2c3c1cccc3c(=O)n1c3ccccc3nc21`, for which the growth was 99.4% with DU-145 prostate; 78.8% in the assay with K-562 leukemia; 89.3% in the assay on MALME-3M melanoma; 79.8% in the assay with MDA-MB-231 breast; 104% in the assay with RXF 393 renal; 101% with SF-268 CNS. The growth in the assay with SF-539 CNS was 103%; in the assay on M14 melanoma, 93.1%.
Consider `CCC(c1ccccc1)C(CC)c1ccc(O)c(O)c1` (stereo not drawn), for which the growth with DU-145 prostate is 100%; in the assay on K-562 leukemia it was 87%; with MALME-3M melanoma, 114%; with MDA-MB-231 breast, 109%; in the assay with RXF 393 renal, 106%; in the assay with SF-268 CNS, 92.1%. Moreover, the growth in the assay with SF-295 CNS is 106%; in the assay with UACC-257 melanoma it was 97.3%; in the assay on M14 melanoma, 96.9%.
As for `O=c1c2cccc3c(Nc4c(F)cccc4F)ccc(c32)c2nc3ccccc3n12`, the growth in the assay with DU-145 prostate was 104%; with K-562 leukemia, 84.9%; in the assay with MALME-3M melanoma, 93.8%; in the assay with MDA-MB-231 breast, 82.1%; with RXF 393 renal, 116%; with SF-268 CNS, 97.8%. Also, the growth in the assay with SF-539 CNS and in the assay with M14 melanoma was 100% in each case.
In the case of `O=C(CCCN1CCOCC1)Nc1ccc(Cn2nnc3c2C(=O)c2nnn(Cc4ccc(NC(=O)CCCN5CCOCC5)cc4)c2C3=O)cc1`, the growth with DU-145 prostate was 82.3%; in the assay on K-562 leukemia, 20.9%; in the assay with MALME-3M melanoma it was -74.3% (active); in the assay on MDA-MB-231 breast it was 5.78% (active); in the assay on RXF 393 renal, 84.5%; in the assay on SF-268 CNS, 23.4%. In addition, the growth was 79.3% with SF-295 CNS, -88% (active) in the assay on UACC-257 melanoma and 60.6% with M14 melanoma.
With `NC1=CC(=O)C(=O)c2ccccc21`, the growth in the assay on DU-145 prostate is 102%; in the assay with K-562 leukemia it was 71%; in the assay on MALME-3M melanoma it was 45.7%; in the assay with MDA-MB-231 breast, 77.5%; in the assay on RXF 393 renal, 100%; in the assay with SF-268 CNS, 93.3%. The growth was 80.7% in the assay on SF-295 CNS, 51.5% with UACC-257 melanoma and 68.1% with M14 melanoma.
`O=S(=O)(NCCCNc1cc(-c2cn(-c3ccccc3)nc2-c2cccc(O)c2)ccn1)c1ccccc1`: the growth is 53.7% with DU-145 prostate; 1.96% (active) with K-562 leukemia; 37.2% in the assay with MALME-3M melanoma; 9.24% (active) with MDA-MB-231 breast; 36.7% with RXF 393 renal; 52.8% in the assay on SF-268 CNS. The growth in the assay on SF-295 CNS is 11%; with M14 melanoma it was 46.2%.
With `CCN(CC)CCC(=O)Nc1ccc(Cn2nnc3c2C(=O)c2nnn(Cc4ccc(NC(=O)CCN(CC)CC)cc4)c2C3=O)cc1`, the growth was -92.6% (active) in the assay on DU-145 prostate; 2.02% (active) in the assay with K-562 leukemia; -79.5% (active) with MALME-3M melanoma; -5.66% (active) in the assay with MDA-MB-231 breast; 19.9% with RXF 393 renal; -38.1% (active) with SF-268 CNS. The growth with SF-295 CNS is -57.2% (active); in the assay on UACC-257 melanoma it was -56.1% (active); with M14 melanoma, -16.3% (active).
In the case of `CCC(C)[C@@H]1NC(=O)[C@@H]2CCCN2C(=O)[C@H](Cc2ccccc2)NC(=O)[C@@H]2CCCN2C(=O)[C@H](Cc2ccccc2)NC(=O)[C@@H]2CCCN2C(=O)[C@H](Cc2ccccc2)NC1=O` (stereo partly drawn), the growth in the assay on DU-145 prostate was 118%; in the assay with K-562 leukemia, 91.5%; in the assay with MALME-3M melanoma, 126%; in the assay with MDA-MB-231 breast, 104%; in the assay with RXF 393 renal, 111%; in the assay on SF-268 CNS it was 119%. Also, the growth is 109% in the assay with SF-539 CNS and 105% in the assay with M14 melanoma.
On to `Nc1nc2c(c3ncccc13)C(c1cccc(Br)c1)Cc1ncccc1-2` (stereo not drawn), for which the growth was 19.8% with DU-145 prostate; 10.3% with K-562 leukemia; 58.4% in the assay with MALME-3M melanoma; 20.4% in the assay on MDA-MB-231 breast; -7.52% (active) in the assay with RXF 393 renal; 56.4% in the assay with SF-268 CNS. In addition, the growth was 7.75% (active) in the assay on SF-295 CNS, 37.9% in the assay with UACC-257 melanoma and 11.2% with M14 melanoma.
Turning to `CC/C=C\C[C@H](O)C/C=C1/C(=O)C=C[C@@H]1C/C=C\CCCC(N)=O`, the growth is 18.8% with DU-145 prostate; -1.14% (active) with K-562 leukemia; -14.8% (active) in the assay with MALME-3M melanoma; 20.4% with MDA-MB-231 breast; -81% (active) in the assay with RXF 393 renal; 27.3% with SF-268 CNS. In addition, the values for the growth in the assay on SF-295 CNS, in the assay with UACC-257 melanoma and with M14 melanoma were -22.2% (active), -11.7% (active) and 1.88% (active), respectively.
As for `O=S(=O)(NCCCNc1cc(-c2cn(-c3ccccc3)nc2-c2ccccc2)ccn1)c1ccc(C(F)(F)F)cc1`, the growth in the assay on DU-145 prostate is 75.9%; in the assay with K-562 leukemia, 15.8%; with MALME-3M melanoma, 70%; in the assay with MDA-MB-231 breast it was 52.5%; in the assay on RXF 393 renal, 48%; in the assay with SF-268 CNS it was 58.2%. Further, the results for the growth with SF-295 CNS and in the assay with M14 melanoma were 38.8% and 53.1%, respectively.
As to `COc1ccc(N(Cc2cc(OC)c(OC)c(OC)c2)C2OC(=O)c3ccccc32)cc1` (stereo not drawn), the growth with DU-145 prostate is 25.5%; with K-562 leukemia, 17.7%; in the assay with MALME-3M melanoma it was 31.3%; with MDA-MB-231 breast it was 41.1%; with RXF 393 renal it was -31.7% (active); in the assay on SF-268 CNS, 44%. Also, the growth in the assay with SF-295 CNS was 16.3%; in the assay on UACC-257 melanoma, 70.8%; in the assay on M14 melanoma, 25.7%.
